Data on 37 molecules can be found in PubChem BioAssay (Tox21).

Results filed as inconclusive are left out. Where a call stands in place of a potency, no number is given. The source made the active and inactive calls. Unless noted, calls follow the shape of the dose curve; as a rule, active = well fitted cell-killing curve with a large enough effect in the repeat runs; inconclusive = weak or mixed curves, or effect the other way; inactive = no such curve, though single readings can be large or run the other way.

The nature of one test: qHTS assay for small molecule agonists of the antioxidant response element (ARE) signaling pathway (AID 743202; active = well fitted activation curve with a large enough effect in the signal ratio in the repeat runs, not every such curve was filed as active; the % refers to the signal ratio; also: potency is read from the fitted curve at half-maximal effect). The note with it: HepG2 ARE-bla reporter, beta-lactamase FRET, 16 h; series mostly up to 73.3 µM. In a few lines: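 ARE-bla HepG2 cells (beta-lactamase reporter under the antioxidant response element), plated 5 hours, then exposed to compounds 16 hours at 37 C. LiveBLAzer B/G FRET substrate added for 2 hours at room temperature; fluorescence intensity read.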
On the technique in general: In qHTS, concentration-response curves come from the screen itself.
Turning to `C[C@@H](O)[C@H]1C(=O)N2C(C(=O)O)=C(S[C@@H]3CN[C@H](CNS(N)(=O)=O)C3)[C@H](C)[C@H]12`, the Potency entry was “inactive”.

As to `OCCc1ccncc1`, the Potency entry was “inactive”.

For `CCCCCCCCCCCCSC#N`, the Potency entry is “inactive”.

For `COc1cc(CNC(=O)CCCC/C=C/C(C)C)ccc1O`, the Potency is 47.3 µM (active).

In the case of `C/C=C1\[C@H]2C=C(C)C[C@]1(N)c1ccc(=O)[nH]c1C2`, the Potency result was “inactive”.

For the molecule `CC(C)C[C@H](NC(=O)[C@H](Cc1ccccc1)NC(=O)c1cnccn1)B(O)O`, the Potency was 0.0237 µM (active).

On to `C=CCCC`, for which the Potency result is “inactive”.

Regarding `CC(=O)Nc1ccccc1O`, the Potency was 27.3 µM (active).

Regarding `O=C(O)CNc1ccccc1`, the Potency result was “inactive”.

With `CC(C)CC(C)(C)C`, the Potency result was “inactive”.

Consider `O=C(O)c1ccccc1-n1cc(C(=O)O)c(=O)c2cc(Nc3c(F)cc(F)cc3Cl)c(Cl)cc21`, for which the Potency result was “inactive”.

With `CCC(C)C1N=C(C)C(C)S1` (stereo unspecified), the Potency entry is “inactive”.

With `CCN(CCCCOC(=O)c1ccc(OC)c(OC)c1)C(C)Cc1ccc(OC)cc1` (stereo unspecified), the Potency entry is “inactive”.

A short description of a further test: qHTS assay for small molecule agonists of the antioxidant response element (ARE) signaling pathway - cell viability counter screen (AID 743203; calls by dose curve; also: nearly all actives have a fitted effect of over 55% in size; also: potency is read from the fitted curve at half-maximal effect). The note with it: ARE-bla HepG2 viability, CellTiter-Glo luminescence, 16 h; series mostly up to 73.3 µM. In a few lines:
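Following 16 hrs of compound treatment at 37C, HepG2 cells with an ARE-controlled beta-lactamase gene were lysed with CellTiter-Glo. Luminescence was read after 30 min at room temperature.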
Turning to `C=CC(C)(O)CC/C=C(/C)CCC=C(C)C` (stereo unspecified), the Potency entry is “inactive”.

In the case of `CC/C=C/CCO`, the Potency entry is “inactive”.

With `C[C@@H](O)[C@H]1C(=O)N2C(C(=O)O)=C(S[C@@H]3CN[C@H](CNS(N)(=O)=O)C3)[C@H](C)[C@H]12`, the Potency result is “inactive”.

For the molecule `O=C(NC1CCN(CCc2c[nH]c3ccccc23)CC1)c1ccccc1`, the Potency result is “inactive”.

For `Cc1c(-c2cccnc2)c2ccccc2n1CCCCC(=O)O`, the Potency result is “inactive”.

With `OCCc1ccncc1`, the Potency result was “inactive”.

Regarding `CC(C)(C(=O)O)c1ccc(C(O)CCCN2CCC(C(O)(c3ccccc3)c3ccccc3)CC2)cc1` (stereo unspecified), the Potency result was “inactive”.

For `O=C1c2ccccc2C(=O)c2c1ccc(O)c2O`, the Potency entry is “inactive”.

Turning to `O=[N+]([O-])c1ccc(Cl)cc1Cl`, the Potency entry was “inactive”.

As to `CCCCCCCCCCCCSC#N`, the Potency entry is “inactive”.

Take `COc1cc(CNC(=O)CCCC/C=C/C(C)C)ccc1O`: the Potency result is “inactive”.

As for `C/C=C1\[C@H]2C=C(C)C[C@]1(N)c1ccc(=O)[nH]c1C2`, the Potency result is “inactive”.

In the case of `Cc1cc(SC2=C(O)C[C@@](CCc3ccc(N)cc3)(C(C)C)OC2=O)c(C(C)(C)C)cc1CO`, the Potency result is “inactive”.

With `O=C(OC1C[C@H]2CC[C@@H](C1)[N+]21CCCC1)C(O)(c1ccccc1)c1ccccc1` (stereo partly specified), the Potency result was “inactive”.

As to `CC(C)C[C@H](NC(=O)[C@H](Cc1ccccc1)NC(=O)c1cnccn1)B(O)O`, the Potency was 0.335 µM (active).

Consider `CCOCCn1c(N2CCCN(C)CC2)nc2ccccc21`, for which the Potency entry was “inactive”.

In the case of `CC/C=C\CCO`, the Potency entry was “inactive”.

For `CC(=O)c1ccc(Cl)c(Cl)c1Cl`, the Potency entry was “inactive”.

`C[C@H](CN1CCCC1)C(=O)c1ccc(C(F)(F)F)cc1`: the Potency entry is “inactive”.

As for `C=CCCC`, the Potency entry is “inactive”.

Regarding `CC(=O)Nc1ccccc1O`, the Potency result is “inactive”.

Take `O=C(O)CNc1ccccc1`: the Potency result was “inactive”.

With `CC(C)CC(C)(C)C`, the Potency result was “inactive”.

Turning to `O=C1OC(=O)C2CC=CCC12` (stereo unspecified), the Potency entry was “inactive”.

As for `CC(C)(C)c1ccc(CCC=O)cc1`, the Potency result is “inactive”.

With `O=C(O)c1ccccc1-n1cc(C(=O)O)c(=O)c2cc(Nc3c(F)cc(F)cc3Cl)c(Cl)cc21`, the Potency entry was “inactive”.

`O=C(O)COCC(=O)O`: the Potency result was “inactive”.

In the case of `NC(=O)c1ccccc1`, the Potency result was “inactive”.

Take `Cc1ccc(NC(=O)c2ccc(CN3CCN(C)CC3)cc2)cc1Nc1nccc(-c2cccnc2)n1`: the Potency result was “inactive”.

For `CCC(C)C1N=C(C)C(C)S1` (stereo unspecified), the Potency result was “inactive”.

`CCN(CCCCOC(=O)c1ccc(OC)c(OC)c1)C(C)Cc1ccc(OC)cc1` (stereo unspecified): the Potency entry is “inactive”.

The next test in a line: qHTS assay for small molecule activators of the heat shock response signaling pathway - cell viability counter screen (AID 743209). Also: nearly all actives have a fitted effect of over 50% in size. The note with it: HSE-bla HeLa viability, CellTiter-Glo luminescence, 5 h; series mostly up to 62.6 µM. In a few lines:
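Readout: CellTiter-Glo luminescence, 30 min at room temperature. System: HSE-bla HeLa cells, 1500/well, plated overnight. Treatment: compounds in DMSO, 5 h at 37 C.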
Regarding `C=CC(C)(O)CC/C=C(/C)CCC=C(C)C` (stereo unspecified), the molecule was called inactive.

For `CC/C=C/CCO`, the molecule was classed as inactive.

For `C[C@@H](O)[C@H]1C(=O)N2C(C(=O)O)=C(S[C@@H]3CN[C@H](CNS(N)(=O)=O)C3)[C@H](C)[C@H]12`, the molecule was called inactive.

With `O=C(NC1CCN(CCc2c[nH]c3ccccc23)CC1)c1ccccc1`, the outcome was inactive.

As for `Cc1c(-c2cccnc2)c2ccccc2n1CCCCC(=O)O`, the result was inactive.

As for `O=C(O)c1cc(C(=O)O)c(C(=O)O)cc1C(=O)O`, the call was inactive.

`OCCc1ccncc1`: the result was inactive.

In the case of `CC(C)(C(=O)O)c1ccc(C(O)CCCN2CCC(C(O)(c3ccccc3)c3ccccc3)CC2)cc1` (stereo unspecified), the molecule was called inactive.

With `C1CCN(CN2CCCCC2)CC1`, the outcome was inactive.

Consider `CC1=CC(=C(c2ccc(N)cc2)c2ccc(N)cc2)C=CC1=N`, for which the activity change, negative = cytotoxicity was -5.14% [at 5.95 µM] (inactive).

In the case of `O=[N+]([O-])c1ccc(Cl)cc1Cl`, the result was inactive.

In the case of `COc1cc(CNC(=O)CCCC/C=C/C(C)C)ccc1O`, the outcome was inactive.

With `C/C=C1\[C@H]2C=C(C)C[C@]1(N)c1ccc(=O)[nH]c1C2`, the molecule was called inactive.

For `O=C(OC1C[C@H]2CC[C@@H](C1)[N+]21CCCC1)C(O)(c1ccccc1)c1ccccc1` (stereo partly specified), the result was inactive.

Regarding `CC(C)C[C@H](NC(=O)[C@H](Cc1ccccc1)NC(=O)c1cnccn1)B(O)O`, the molecule was called inactive.

In the case of `CCOCCn1c(N2CCCN(C)CC2)nc2ccccc21`, the call was inactive.

Take `CC/C=C\CCO`: the outcome was inactive.

Turning to `CC(=O)c1ccc(Cl)c(Cl)c1Cl`, the outcome was inactive.

For the molecule `C[C@H](CN1CCCC1)C(=O)c1ccc(C(F)(F)F)cc1`, the molecule was called inactive.

Consider `C=CCCC`, for which the outcome was inactive.

For `O=C(O)CNc1ccccc1`, the call was inactive.

Take `CC(C)CC(C)(C)C`: the call was inactive.

Take `O=C1OC(=O)C2CC=CCC12` (stereo unspecified): the molecule was called inactive.

Turning to `SCCOCCOCCS`, the molecule was classed as inactive.

`S=c1[nH][nH]c(=S)s1`: the result was inactive.

Regarding `CC(C)(C)c1ccc(CCC=O)cc1`, the call was inactive.

`O=C(O)c1ccccc1-n1cc(C(=O)O)c(=O)c2cc(Nc3c(F)cc(F)cc3Cl)c(Cl)cc21`: the result was inactive.

For `O=C(O)COCC(=O)O`, the call was inactive.

`NC(=O)c1ccccc1`: the call was inactive.

Consider `CCC(C)C1N=C(C)C(C)S1` (stereo unspecified), for which the molecule was called inactive.

For `CCN(CCCCOC(=O)c1ccc(OC)c(OC)c1)C(C)Cc1ccc(OC)cc1` (stereo unspecified), the molecule was called inactive.

As to `CCCN(C1CCN(C(=O)C2CCNCC2)CC1)[C@@H]1CCc2ccc(OC)cc2C1`, the molecule was called inactive.
